Bioassay records deposited in PubChem BioAssay by several laboratories.
Most compounds without a hit are left out; they make up all but 3.3% or so of the library.
HNF4A DNA FP: change in binding of human HNF4 alpha to DNA; P41235; HNF4a-FITC DNA binding, fluorescence polarization, 1 h; activity change, % at 10 µM; hit rate 0.3% among 360,000; AID 1224865; in the data active = activity change above about 30%, passing the limit was not always enough
TPT1 inh: inhibitors of Candida albicans tRNA 2'-phosphotransferase TPT1; recombinant caTPT1, FP RNA substrate dephosphorylation; inhibition, % at 5 µM; hit rate 0.81% among 300,000; AID 1962;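 active = inhibition above the mean of all tested compounds plus 3 SD, set per screening campaign, cut at about 24% in these data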;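 also: plate controls were DMSO alone for no effect and ferristatin control at 100 nM for full effect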
CendR NRP1 mod: alters CendR peptide binding to human NRP-1; O14786; FAM-RPARPAR peptide binding to NRP-1, fluorescence polarization; inhibition, % at 25 µM; hit rate 0.85% among 360,000; AID 602438;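 active = inhibition or corrected inhibition above about 18%, plus a signal ratio from 0.5 to 1.5, limit read from the data, passing the limit was not always enough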
Rpn11 inh: blocks the human proteasome subunit Rpn11. O00487. human 26S proteasome, Ub4-pepOG fluorescence polarization; 20S core pre-blocked with epoxomicin. inhibition, % at 20 µM. hit rate 0.59% among 360,000. AID 588493;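 active = inhibition at 20 µM, scaled to each plate's controls, above about 33%, limit read from the data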
PHOSPHO1 inh: inhibitors of human PHOSPHO1 phosphatase; recombinant PHOSPHO1, absorbance phosphatase assay; hit rate 1.1% among 290,000; inhibition, % at 13.3 µM; Q8TCT1; in the data active = inhibition above about 60%
CTSL1 counter: cathepsin L1 inhibition, PFM18AAP counter-screen; AID 1906; inhibition, % at 5.96 µM; recombinant F. hepatica cathepsin L1, Z-Leu-Arg-MCA fluorescence; hit rate 0.49% among 300,000;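 active = inhibition above the mean of all tested compounds plus 3 SD, set per screening campaign, cut at about 17% in these data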;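 also: 0% = plate median of test compound wells and 100% = 1 µM Z-Phe-Ala-diazomethylketone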
* hit, by the source's call; nt = no result given.

SMILES	HNF4A DNA FP	TPT1 inh	CendR NRP1 mod	Rpn11 inh	PHOSPHO1 inh	CTSL1 counter
Cc1cc(C)n2cc(CSc3nnc(N)s3)nc2n1	-1	-3	5	-7	71*	6
O=C(Nc1ccc(N2CCCCC2)cc1)c1cccnc1Cl	0	0	-15	-3	53	1
O=[N+]([O-])c1cccc(-c2nnn(C34CC5CC(CC(C5)C3)C4)n2)c1	2	-7	-13	1	14	-1
COc1ccc(-c2nc(SCC(=O)NC3CCCC3)c(-c3ccc(OC)cc3)[nH]2)cc1	1	4	-1	4	-6	-3
O=C(/C=C\c1ccco1)Oc1cccc2cccnc12	-11	-3	-11	-14	-16	-3
CCCCC1=CC2=C(c3ccco3)C(=O)C(C)(OC(=O)c3ccc(OC)cc3)C(=O)C2=CN1CCOC (centres undefined)	-1	-3	28*	-9	0	5
Cc1ccc(S(=O)(=O)Nc2ccc(C(=O)N3CCOCC3)cc2)cc1	3	0	-1	3	32	-3
COc1ccc(CN2C(=O)C(CC(=O)NCCN3CCOCC3)CC(C(=O)N3CCCCCC3)=C2C)cc1 (centres undefined)	3	nt	-8	nt	nt	nt
CCOCCCNC(=O)/C(C#N)=C/c1ccc(-c2ccc(S(=O)(=O)N3CCOCC3)cc2)o1	3	4	-2	-1	2	7
CC(C)COC(=O)n1c(SCC(N)=O)nc2ccccc21	-1	-2	-5	-8	25	0
O=C(C=CC(=O)OC1CCCCC1)OC1CCCCC1	-5	nt	0	1	nt	nt
O=C(O)C1OC1(c1ccccc1Cl)c1ccccc1Cl (centres undefined)	0	nt	24*	-2	nt	nt
Cc1noc(C)c1C(=O)N1CCC1(C)C(=O)NS(=O)(=O)c1cccc(Cl)c1 (centres undefined)	-3	nt	41*	-2	nt	nt
Cc1nnc(SCc2cc([N+](=O)[O-])cc3c2OCOC3)n(N)c1=O	1	-1	4	1	20	-9
S=C(Nc1cccc2ccccc12)NN1CCOCC1	1	-6	25*	-3	94*	-1
CCN(C(=O)Cn1c(Cl)nc2c1c(=O)n(C)c(=O)n2C)C1CCCCC1	0	nt	0	-2	nt	nt
O=C(Nc1ccc(Cl)cc1)Nc1nc(-c2ccccc2O)cs1	5	1	-1	12	-31	8
CCOc1ccc(CC(=O)Nc2sc(Cc3ccccc3)cc2C(N)=O)cc1OCC	-2	2	-15	-5	97*	5
COc1ccc(N(C(=O)c2cc3ccccc3oc2=O)C2C=CS(=O)(=O)C2)cc1 (centres undefined)	-5	1	-4	-6	61*	-5
O=c1[nH]c(=O)n(C2OC(CO)C(O)C2O)c2c1CCCC2 (centres undefined)	5	nt	23*	0	nt	nt
Cc1ccc(-c2cc(=O)c3cc(C)ccc3[nH]2)cc1	-1	1	30*	-15	-14	-2
Cc1ccccc1-c1coc2cc(O)ccc2c1=O	4	9	-23	10	10	23*
O=c1c2ccccc2nc(SCc2ccccc2)n1CC1CCCO1 (centres undefined)	0	2	3	4	20	8
COc1ccc(OC)c(Nc2nnc(C)c(=O)[nH]2)c1	nt	-4	nt	nt	32	-4
OCC[C@@H]1C[C@@H](O)[C@H](O)[C@@]2(CCCO2)O1	2	-3	-4	3	nt	0
CCOC(=O)c1sc(=NC(=O)c2ccc(F)cc2)n(C)c1C	-3	-3	15	0	54	-1
CCC(=O)N1CCCc2cc(S(=O)(=O)CCC(=O)Nc3ccccc3C)ccc21	-2	2	28*	0	2	-6
COc1ccc(NC(=O)c2cccc(-c3ccc(O)cc3)c2)cn1	-41	-43	41*	-104	31	6
COc1ccc(CCNC(=O)C(C)Sc2ccccc2)cc1OC (centres undefined)	-3	6	9	-12	60*	-4
CCn1c(COc2cc(C)cc(C)c2)nnc1SCC(=O)N1CCN(c2ccccc2)CC1	28	1	13	-2	73*	1
